A short description of test [1]: NCI Yeast Anticancer Drug Screen. Data for the rad50 strain (AID 155).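 Note: 0% = growth of vehicle-only cultures of the same strain.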 The note with it: S. cerevisiae rad50 strain growth inhibition; at 50.0 µM; stronger effect = higher value. A digest of the protocol: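 Inhibition values express reduced yeast growth in compound-treated cultures relative to vehicle-treated controls.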
The nature of test [2]: NCI Yeast Anticancer Drug Screen. Data for the mec2-1 strain (AID 157). As to conditions: S. cerevisiae mec2-1 strain, at 50.0 µM, stronger effect = higher value. A digest of the protocol: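 Each compound was tested on mec2-1 yeast, a strain altered in DNA damage repair or cell cycle control. Growth inhibition is reported relative to vehicle.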
A short description of test [3]: NCI Yeast Anticancer Drug Screen. Data for the sgs1 mgt1 strain (AID 161).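 Note: 0% = growth of cultures given vehicle only.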 The note with it: S. cerevisiae sgs1 mgt1 strain, at 50.0 µM, stronger effect = higher value. A digest of the protocol:
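Inhibition of yeast growth, normalised to vehicle-treated controls, is reported for a strain bearing genetic alterations in DNA damage repair.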

Test [4] in a line: NCI Yeast Anticancer Drug Screen. Data for the cln2 rad14 strain (AID 165).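 Note: 0% = growth equal to vehicle treated cultures.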 As to conditions: S. cerevisiae cln2 rad14 strain, at 50.0 µM, stronger effect = higher value. A digest of the protocol: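 Test compounds were added to cln2 rad14 yeast cultures; inhibition of growth was then determined by comparison with vehicle treatment.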
Test [5] is described as follows: NCI Yeast Anticancer Drug Screen. Data for the bub3 strain (AID 167). As to conditions: S. cerevisiae bub3 mutant strain, at 50.0 µM, stronger effect = higher value. A digest of the protocol:
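Steps: expose the mutant yeast strain to compound; grow alongside vehicle-treated cultures; measure growth; express inhibition against the vehicle cultures.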

A short description of test [6]: NCI Yeast Anticancer Drug Screen. Data for the mlh1 rad18 strain (AID 175). As to conditions: S. cerevisiae mlh1 rad18 strain growth inhibition; at 50.0 µM; stronger effect = higher value. The essentials:
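Inhibition values reflect reduced growth of mutant yeast versus vehicle-treated controls following compound exposure; the mutations affect DNA damage repair.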

Our source for the growth inhibition values is PubChem BioAssay (NCI).

The structures appear in SMILES notation. The panel holds about 79,000 compounds, 15% with a hit somewhere; the sample as a whole holds those more often. A number with no mark means an inactive call. The source made the active and inactive calls. Cut-off read from the data, not from the text of the source: active = growth inhibition above about 70%; inactive = the rest.

As to `O=c1[nH]cc(O)c(=O)[nH]1`, the growth inhibition in test [1] is -25.1%; in test [2] it was -41.3%; in test [3], -8.95%; in test [4], 12.7%; in test [5] it was -17.8%; in test [6], 6.4%.

As to `Cc1ccccc1C1OC(=O)c2ccccc21` (stereo unspecified), the growth inhibition in test [1] was 17.7%; in test [2] it was -8.85%; in test [3], 4.45%; in test [4], 4.2%; in test [5], 15.2%; in test [6], 27.6%.

As to `Nc1cc(C(F)(F)F)ccc1[N+](=O)[O-]`, the growth inhibition is 14.2% in test [1]; -10.2% in test [2]; 8% in test [3]; -7.25% in test [4]; 8.85% in test [5]; 22.4% in test [6].

In the case of `C=C(Cl)/C(=C\Cl)CCC(Cl)C(C)C` (stereo unspecified), the growth inhibition in test [1] was 19.6%; in test [2] it was 15.2%; in test [3], 3.1%; in test [4], 29.1%; in test [5], -15.3%; in test [6], 4.25%.

Regarding `O=C(O)c1cc(S(=O)(=O)O)ccc1O`, the growth inhibition in test [1] was 9.7%; in test [2], 18%; in test [3], -9.9%; in test [4], -29.9%; in test [5] it was -16.7%; in test [6], -13.2%.

For `COCC(OC)C(Cl)C(=O)Nc1ccc(Br)cc1` (stereo unspecified), the growth inhibition was 14.6% in test [1]; 31.1% in test [2]; 15.2% in test [3]; -14.4% in test [4]; 28.9% in test [5]; 10.8% in test [6].

On to `CC(=O)c1cc([N+](=O)[O-])c[nH]1`, for which the growth inhibition is 9.05% in test [1]; 1.45% in test [2]; 1.1% in test [3]; -19.1% in test [4]; 9.25% in test [5]; 0.5% in test [6].

For the compound `N#Cc1cccc(-c2ccc(-c3ccccc3)o2)c1`, the growth inhibition was 31.6% in test [1]; 27.4% in test [2]; 27.1% in test [3]; -7.25% in test [4]; 60.9% in test [5]; 20.4% in test [6].

For the compound `CN(C=O)c1cccc(C(=O)O)c1`, the growth inhibition in test [1] was 4.05%; in test [2] it was -1.2%; in test [3], -3.95%; in test [4], -29.5%; in test [5], -2.35%; in test [6] it was 7.45%.

As for `CNC(=O)NC(c1cc(OC)c(O)c(OC)c1)c1cc2c(cc1O)OCO2` (stereo unspecified), the growth inhibition in test [1] was 29.5%; in test [2] it was 38.8%; in test [3], 11.8%; in test [4], 9.6%; in test [5], 8.05%; in test [6] it was 44.6%.

On to `COC(=O)CC1CSCC1=O` (stereo unspecified), for which the growth inhibition was 7.5% in test [1]; 22.1% in test [2]; 5.95% in test [3]; -12.5% in test [4]; 12.6% in test [5]; 11.2% in test [6].

On to `O=C(NC1CCCCC1)OCc1c(COC(=O)NC2CCCCC2)c2cccn2c2c1cnn2-c1ccccc1`, for which the growth inhibition in test [1] was 3.7%; in test [2], 3.4%; in test [3] it was -27.6%; in test [4], 3.1%; in test [5], -2.95%; in test [6], 19.1%.

With `CC(=O)c1c(C)c([N+](=O)[O-])c(C)c([N+](=O)[O-])c1C`, the growth inhibition in test [1] is 2.1%; in test [2] it was 11.9%; in test [3], -8.9%; in test [4], -94.8%; in test [5] it was 23.4%; in test [6], 7.3%.

As for `Cc1ccc(SCCCN(C)C)cc1`, the growth inhibition was 42% in test [1]; 17.6% in test [2]; 35.6% in test [3]; 15.2% in test [4]; 14.2% in test [5]; 16.3% in test [6].

As for `CC(=O)OC(CCN(C)C)c1ccccc1` (stereo unspecified), the growth inhibition is -1.35% in test [1]; -7.5% in test [2]; 0.6% in test [3]; -34.1% in test [4]; 24% in test [5]; -5.45% in test [6].

Take `CCCCC(=O)OC[n+]1ccc2c(C)c3[nH]c4ccc(OC)cc4c3c(C)c2c1`: the growth inhibition in test [1] was 87.9% (active); in test [2], 91.8% (active); in test [3], 90.2% (active); in test [4], 89.1% (active); in test [5], 87.1% (active); in test [6], 91.8% (active).

Turning to `Cc1cc(Cl)c(O)c(-c2cc(-c3ccc([N+](=O)[O-])cc3)c3c(N)[nH]c(=O)nc3n2)c1`, the growth inhibition in test [1] is 44.1%; in test [2], -4.65%; in test [3], 35.5%; in test [4], 6.2%; in test [5] it was 19.6%; in test [6], 38%.

Consider `Nc1cccc(N)n1`, for which the growth inhibition in test [1] is 7.65%; in test [2] it was -12.2%; in test [3], -15.8%; in test [4], 5.7%; in test [5] it was -0.7%; in test [6], -14.6%.

`Cc1cccc(/C=N\N=C\c2cccc(C)n2)n1`: the growth inhibition in test [1] is 3.9%; in test [2] it was -10.2%; in test [3], -3.25%; in test [4], -3%; in test [5], -1.45%; in test [6] it was 23.3%.

As to `NNC(=O)c1ccc(Cl)cc1Nc1ccccc1`, the growth inhibition in test [1] is 24.9%; in test [2], 47%; in test [3], 59%; in test [4] it was 16.7%; in test [5], -17.2%; in test [6], 89% (active).

Take `N#CC(C#N)=CN1CCCC1`: the growth inhibition is -19.6% in test [1]; 9.4% in test [2]; -6.45% in test [3]; -12.3% in test [4]; -5.95% in test [5]; -1.7% in test [6].
